Bioassay records as filed in PubChem BioAssay.
Most compounds without a hit are left out; they make up all but 17% or so of the library.
TGFb SMAD3 inh: inhibitors of TGF-b signaling; HepG2 CAGA-GFP TGF-b/SMAD3 reporter, GFP fluorescence, 18 h; TGF-beta stimulated, 500 pg/mL final; Potency, µM (highest dose often 46.1 µM), inactives show at the highest dose activity, negative = inhibition, actives largely listed as inhibitors; actives 1.2% (n = 410,000); AID 588855; note: % is set by controls: 0 for no effect and ±100 for the full control effect; nearly all actives have a fitted effect of over 65% in size
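First, reporter cells (HEPG2 CAGA-GFP) rested 2 h at 37 degrees C. Next, compounds were pinned in and TGF-beta added to 500 pg/mL final. After 18 h, GFP was imaged per cell and summed per well.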
DT40 TDP1 CPT: growth inhibition of DT40 Tdp1-/-;hTDP1 cells with camptothecin (screen for TDP1 inhibitors) | chicken DT40 Tdp1-/-;hTDP1 cells + 20 nM CPT, ATP luminescence, 48 h | Potency, µM (titrated, usually from 46.2 µM), for the others: at the top dose activity change, negative = growth inhibition, usual class: inhibitors | actives 12% (n = 420,000) | AID 686979; note: % is set by controls: 0 for no effect and ±100 for the full control effect; nearly all actives have a fitted effect of over 55% in size
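Cell growth measured by CellTiter-Glo luminescence after a minimum 48 h, 37 C compound exposure with 20 nM CPT in Tdp1-knockout DT40 cells stably expressing hTDP1, seeded 400/well; qHTS titration format.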
DT40 TDP1 no CPT: qHTS for Inhibitors of human tyrosyl-DNA phosphodiesterase 1 (TDP1): qHTS in cells in absence of CPT; DT40 Tdp1-/- hTDP1 cells, no CPT, ATP luminescence, 48 h; Potency, µM (top dose mostly 46.2 µM), inactives show at the top dose activity change, negative = growth inhibition, most hits filed as inhibitors; actives 15% (n = 420,000); AID 686978, 2013; note: % is set by controls: 0 for no effect and ±100 for the full control effect; nearly all actives have a fitted effect of over 55% in size
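A cellular qHTS used chicken DT40 cells lacking endogenous Tdp1 but carrying stably transfected human TDP1. Compounds were applied without camptothecin, and cell growth kinetics were judged by ATP-dependent luminescence after ≥48 hr.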
HepG2 viability: HepG2 cytotoxicity, counter-screen for TGF-b inhibitors; HepG2 CAGA-GFP viability, ATP luminescence, 18 h; Potency, µM (series often up to 46.1 µM), for the others: at the top dose activity change, negative = cytotoxicity, most hits filed as cytotoxic; actives 0.76% (n = 410,000); AID 588856
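HepG2 CAGA-GFP cells (1000/well, DMEM with 1% FBS) received compound, then TGF-beta at 500 pg/mL final, and were incubated 18 hours at 37 degrees C. Viability was read by CellTiter-Glo luminescence. Media-only wells were set as complete cell-killing and DMSO as no toxicity.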
S2 tox: reduces viability in counter-screen for ATXN expression inhibitors. S2 cells (HEK-293 line with an ATXN2-luciferase reporter) viability, CellTiter-Fluor protease fluorescence, 24 h. AID 651635. actives 0.49% (n = 400,000). Potency, µM (series often up to 56.7 µM), hits mostly cytotoxic; note: nearly all actives have a fitted effect of over 40% in size
ATXN2 expr inh: ATXN2 expression inhibition; HEK-293 ATXN2-luciferase reporter, luminescence, 24 h; Potency, µM (series often up to 57 µM), for inactives: at the highest dose activity change, negative = inhibition, hits mostly inhibitors; actives 0.72% (n = 360,000); note: % is set by controls: 0 for no effect and ±100 for the full control effect; nearly all actives have a fitted effect of over 55% in size
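qHTS (up to 57 uM final) was run with 24 h compound exposure of reporter cells at 37 °C. Each well was multiplexed: SteadyGlo luminescence measured ATXN2-luciferase expression after a fluorogenic Gly-Phe-AFC viability readout (25 uM final).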
* hit, by the source's call; i = inactive; ? = inconclusive; . = no result given; ! = not confirmed by another sample; [ ] = another dose, or the depositor's remark. Calls come from the whole dose curve; as a rule, active = well fitted curve in the direction sought with a large enough effect; inconclusive = small, poorly fitted or top-dose-only effect, or another doubt; inactive = no such curve, though single readings can be large; an effect the other way counts as inactive or inconclusive. Potency is the fitted concentration of half-maximal effect.

SMILES	TGFb SMAD3 inh	DT40 TDP1 CPT	DT40 TDP1 no CPT	HepG2 viability	S2 tox	ATXN2 expr inh
Cc1[nH]n(-c2ccccc2)c(=O)c1/C=N/NC(=O)c1ccc(O)cc1O	-3%	?	21µM*	-19%	?	.
OC(CNC1CCCCC1)CON=C1CCSc2c(Cl)cccc21 (centres undefined)	?	23µM*	8.2µM*	-112%	?	.
CC(NC(=O)CCc1ccc(S(=O)(=O)NC2CCCCC2)cc1)c1ccccc1 (centres undefined)	-2%	?	?	-10%	i	-16%
COc1ccc(CC(=O)N2CCN(c3ccccn3)CC2)cc1	7%	-12%	-23%	-4%	i	5%
O=C(Nc1ccccc1)c1cc([N+](=O)[O-])ccc1Cl	3%	30µM*!	28µM*!	-23%	i	1%
Cc1cc(C)cc(NC(=O)C(=O)NCCc2sc(-c3cccc(F)c3)nc2C)c1	-1%	3%	-3%	-1%	i	5%
COc1cc(C(=O)NC(=S)N(CCC#N)Cc2cccnc2)cc(OC)c1OC	?	-11%	?	3%	i	-3%
Cc1cccc(NC(=O)CN2CCc3cc4c(cc3C2C)OCCCO4)c1 (centres undefined)	-27%	?	?	-15%	i	-35%
O=C(Nc1scc(-c2ccccc2)c1C(=O)O)c1ccccc1F	10%	-18%	-5%	-5%	i	7%
O=C(CCC1CCCN(C(=O)c2ccc3cc[nH]c3c2)C1)N1CCN(c2ccccn2)CC1 (centres undefined)	-6%	16µM*	?	-23%	i	-26%
CCOCCn1c(CN2CCN(C)CC2)nc2c1c(=O)n(C)c(=O)n2C	-2%	-6%	2%	-4%	i	-5%
Cc1ccc(NC(=O)Cn2nc(C)c3nn(-c4ccc(Cl)cc4)c(C)c3c2=O)cc1F	-31%	?	16µM*	-20%	.	.
C=CCOc1c(Br)cc(CNCCCN2CCOCC2)cc1OC	1%	-28%	?	-17%	.	.
COc1ccccc1-c1ccnc(-n2ncc(C(=O)N(C)C(C)c3ccon3)c2C2CC2)n1 (centres undefined)	.	-11%[9.04 µM]	-23%	.	i	.
COCCNC(=O)c1ccc(-c2nc(CS(=O)(=O)c3ccccc3)c(C)o2)cc1	?	-13%	-24%	-9%	i	-8%
CC(=O)Nc1ccc(NC(=O)c2ccc3c(c2)N(Cc2cccc(Cl)c2)C(=O)c2ccccc2S3(=O)=O)cc1	-1%	.	.	-51%	?	-11%
Cc1nn(C)c(C)c1/C=C(\C#N)C(N)=O	9%	0%	?	-12%	i	0%
O=C1Nc2ccccc2N=C(c2ccc3c(c2)OCO3)C1N(CCc1ccccc1)C(=O)CSc1ncccn1 (centres undefined)	?	?	?	-16%	7.9µM*	7%
CCOC(=O)/C=c1\s/c(=C\c2ccc(C(F)(F)F)cc2)c(=O)n1CC(=O)NCc1ccco1	-20%	?	?	5%	i	-31%
CC1CC(C)CN(c2ncc3c(n2)CC(c2ccccc2Cl)CC3=O)C1 (centres undefined)	?	?	21µM*	0%	i	-13%
CCN(CC)Cc1c(O)ccc2c(=O)c(-c3ccccc3OC)coc12	-28%	0%	-5%	10%	i	-7%
O=C(COC(=O)c1cccs1)Nc1ccc(S(=O)(=O)N2CCOCC2)cc1	-13%	-16%	-12%	19%	i	3%
Cc1cccc(-n2ncc3c(NCCc4ccc(S(N)(=O)=O)cc4)ncnc32)c1	-16%	29µM*	?	-26%	?	?
O=C(CSc1ccc2c(c1)OCCO2)Nc1ccc(Br)cc1	?	-25%	-28%	-4%	i	-19%
COc1cccc(NC(=O)c2nn(-c3ccc(C)cc3)c(=O)n(C)c2=O)c1	14%	?	15µM*	5%	i	6%
SMILES	TGFb SMAD3 inh	DT40 TDP1 CPT	DT40 TDP1 no CPT	HepG2 viability	S2 tox	ATXN2 expr inh
Cc1ccc(Cl)cc1NC(=S)N(Cc1ccccc1)Cc1cccnc1	13%	0%	-8%	-30%	i	-24%
Cc1ccc(S(=O)(=O)N2CCC(C(=O)N3CCCCCCC3)CC2)cc1C	-6%	16µM*	?	-22%	i	.
O=C(Nc1ccc(-c2cn3c(n2)SCC3)cc1)c1ccc2ccccc2n1	-19%	16µM*	?	-29%	?	-14%
Cc1ccc(NC(=O)c2c(C)nc3sc(C(=O)NC4CCCC4)c(N)c3c2-c2ccco2)c(C)c1	-15%	2.9µM*	5.2µM*	4%	i	-16%
O=C(CSC1=Nc2ccccc2C2=NC(Cc3ccccc3)C(=O)N12)Nc1ccccc1F (centres undefined)	6%	23µM*	?	-31%	i	139%
Cn1c(SCc2ccc(F)cc2)nc2ccc(C(=O)NCc3cccc(Cl)c3)cc21	-20%	16µM*	?	-29%	i	-2%
COc1ccccc1CNC(=O)C1CCN(c2nnc(C)c3c(C)n(-c4ccccc4)nc23)CC1	.	16%	-22%	-19%	.	.
N#Cc1ccc(N/N=C/c2cn(-c3ccccc3)nc2-c2ccccc2)c([N+](=O)[O-])c1	3%	3.7µM*	8.2µM*	-4%	i	-3%
Cc1ccc(-c2nc(CS(=O)(=O)CC(=O)N3CCc4ccccc4C3)c(C)o2)cc1	-15%	18µM*	21µM*	-12%	i	?
Cc1ccc(CNS(=O)(=O)c2ccc3[nH]c4c(c3c2)CCCCC4)cc1	?	?	15µM*	-106%	i	-10%
Cc1ccc(N=N/C(=C\O)C(=O)c2ccncc2)cc1	10%	?	?	-40%	i	-8%
CC(C)(C)OC(=O)N(CCc1ccccc1)Cc1ccccc1OCc1cccc(NC(=O)C2CCC2)c1	?	16µM*	13µM*	-1%	i	-3%
CCOC(=O)CN1C(C(=O)c2ccccc2)=C(OC(=O)c2ccccc2)c2ccccc2S1(=O)=O	?	21µM*	26µM*	-42%	?	9%
